For 6 molecules, AC50 and outcome results are on record in PubChem BioAssay (EPA / NIEHS).

Each structure is given as a SMILES string. “And” between values parts separate entries of the source, which are not always exact repeats. Identical values can stand only once. Results filed as inconclusive are left out. The source made the active and inactive calls. The calls were made as follows, unless noted: active = hit-call score of the fitted dose curve at least 0.9, where 1 is the maximum; inconclusive = response in the unintended direction; inactive = score below 0.9.

What is called AC50 is the concentration giving half of the maximal activity seen.

Experiment [1] in a line: CCTE_Simmons_CellTiterGLO_HEK293T: Viability Assessment in CCTE's Assays for Thyroperoxidase (TPO) Inhibition, Simmons Lab (AID 2283665).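 As to AC50: cells exposed to compound for 24 h before readout; actives reduce ATP signal below DMSO vehicle meaning cytotoxicity.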 In short, it runs like this: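 Cytotoxicity counter-screen: human HEK293T cells in low-serum (1% FBS) medium receive test chemical, 5 nM to 87.5 uM final, for 24 h; ATP is quantified by luciferase luminescence.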
(Cellular ATP, detected with luciferase, serves as a proxy for viable cell number.)

The nature of experiment [2]: Tanguay_ZF_120hpf_TR_legacy: (Legacy) Oregon State University Tanguay Lab 120 Hour Post-fertilization zebrafish Assay for Touch Response (AID 2283667). An outline of the steps: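 Tropical 5D wild-type zebrafish embryos statically exposed to 120 hpf at 28°C, sealed and dark-covered, 0.64% DMSO final; touch response scored as present/absent by brightfield microscopy at 120 hpf. Trimethyltin chloride 5 uM positive control; dead embryos not scored.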

The nature of experiment [3]: CCTE_Padilla_ZF_144hpf_TERATOSCORE: (Legacy) CCTE's 144 Hour Post-fertilization zebrafish Assay Teratoscore, Padilla Lab (AID 2283679; active = hit-call score of the fitted dose curve at least 0.9, where 1 is the maximum; inactive = score below 0.9;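 as to AC50: zebrafish embryos with chorions exposed by immersion from 6-8 hpf to 5 dpf with daily renewal; teratogenicity score from eye scoring of death hatching and malformations at 144 hpf; higher score means more developmental defects relative to DMSO baseline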). In short, it runs like this: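 Larvae scored by eye at 144 hpf for death, hatching and malformations after a day in clean Hanks'. Before that, daily-renewed exposure at 80 uM (0.4% DMSO, 26C) from roughly 6-8 hpf through 5 dpf, 4 embryos per chemical.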

A short description of experiment [4]: CEETOX_H295R_MTT_cell_viability: Viability Assessment in the CeeTox HT-H295R MTT Assay (AID 2283718; active = hit-call score of the fitted dose curve at least 0.9, where 1 is the maximum; inactive = score below 0.9;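 as to AC50: curve fitted both ways so AC50 may mark viability loss or gain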). An outline of the steps: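 Human H295R adrenal cells, prestimulated 48 h with 10 uM forskolin, were exposed 48 h to chemicals in 0.1% DMSO. Viability was measured in the same wells by MTT (0.5 mg/ml, 4 h, 37 C), absorbance 570/650 nm, as percent of controls.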

The nature of experiment [5]: Tanguay_ZF_120hpf_ActivityScore_legacy: (Legacy) Oregon State University Tanguay Lab 120 Hour Post-fertilization zebrafish Assay Score for Activity (AID 2283742).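 As to AC50: dechorionated Tropical 5D wild-type zebrafish embryos held singly per well; static exposure from 6 hpf until 120 hpf at 28 °C.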 An outline of the steps: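 Dechorionated Tropical 5D embryos, one per well from 6 hpf, statically exposed to 120 hpf at 28 °C in 0.64% DMSO. Mortality and malformations scored binary by brightfield microscopy; activity score combines 18 endpoints, fitted positively versus DMSO.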

Experiment [6] can be described thus: STM_H9_OrnithineISnorm_perc: Stemina devTOX quickPredict H9 human embryonic stem cell (hESC)-based Assay for Ornithine (ORN) Metabolite Biomarker, Normalized (AID 2283712; active = hit-call score of the fitted dose curve at least 0.9, where 1 is the maximum; inactive = score below 0.9;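 also: ornithine released into spent medium during last day measured by mass spectrometry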). In short, it runs like this: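 Cells: undifferentiated H9 hESC. Dosing: 72 h, media replaced every 24 h. Sample: final 24-h conditioned media, 40% acetonitrile. Read: UPLC-HRMS ornithine area vs 13C standard, % DMSO control.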

The nature of experiment [7]: STM_H9_CystineISnorm_perc: Stemina devTOX quickPredict H9 human embryonic stem cell (hESC)-based Assay for Cystine (CYSS) Metabolite Biomarker, Normalized (AID 2283713; active = hit-call score of the fitted dose curve at least 0.9, where 1 is the maximum; inactive = score below 0.9). An outline of the steps: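 Secreted cystine was measured by UPLC-HRMS in H9 hESC medium after 72h compound exposure with 24-hourly replenishment. Values are standard-normalized areas relative to 0.1% DMSO.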

Experiment [8] in a line: STM_H9_OrnCyssISnorm_ratio: Stemina devTOX quickPredict H9 human embryonic stem cell (hESC)-based Assay for Ornithine (ORN):Cystine (CYSS) Ratio (AID 2283714). In short, it runs like this: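 Undifferentiated H9 hESCs exposed 72 h, media and compound replaced every 24 h; final 24-h conditioned media deproteinized and analysed by UPLC-HRMS against C13 spike-ins. Value is the internal-standard-normalized ORN/CYSS ratio versus 0.1% DMSO.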

Experiment [9] concerns Thyroperoxidase (TPO), gene 445522. Nature of the experiment: CCTE_Simmons_GUA_TPO: CCTE's Guaiacol Assay for Thyroperoxidase (TPO) Inhibition, Simmons Lab (AID 2283750). An outline of the steps:
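Porcine thyroid microsomes (25 ug) in 200mM potassium phosphate, preincubated 30 s at 37C with compound (8 concentrations, 5 nM–87.5 uM) and 35mM guaiacol; 1mM H2O2 starts reaction. Absorbance change at 450nm over first 80 s; loss of signal versus DMSO, three replicates.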

Take `Oc1ccc2c(c1)-c1ccccc1C2`: the concentration at half-maximal activity (AC50) was 60.1 µM (active) in experiment [1]; 32.1 µM (active) in experiment [2]; 32.9 µM (active) in [3]; 32.8 µM (active) in experiment [4]; 46.6 µM (active) in [5].
For the molecule `Cn1cnc([N+](=O)[O-])c1Sc1ncnc2nc[nH]c12`, the AC50 in experiment [1] is 1.09 µM (active); in [6], 3.25 µM (active); in experiment [7], 3.49 µM (active); in [8], 3.28 µM (active). The outcome in experiment [2] and in [5] was inactive.
With `O=C(CCCCCCCCc1cccnc1)N1CCC(C=C(c2ccccc2)c2ccccc2)CC1`, the concentration at half-maximal activity (AC50) is 5.13 µM (active) in [1] and 14.2 µM (active) in experiment [3]. Further, the molecule was classed as inactive in experiment [2] and in experiment [5].
Regarding `O=C(OC[C@H]1O[C@@H](OC(=O)c2cc(O)c(O)c(OC(=O)c3cc(O)c(O)c(O)c3)c2)[C@H](OC(=O)c2cc(O)c(O)c(OC(=O)c3cc(O)c(O)c(O)c3)c2)[C@@H](OC(=O)c2cc(O)c(O)c(OC(=O)c3cc(O)c(O)c(O)c3)c2)[C@@H]1OC(=O)c1cc(O)c(O)c(OC(=O)c2cc(O)c(O)c(O)c2)c1)c1cc(O)c(O)c(OC(=O)c2cc(O)c(O)c(O)c2)c1`, the AC50 in experiment [1] was 1.41 µM (active); in [3], 4.71 µM (active). Further, the molecule was called inactive in experiment [2] and in experiment [5].
On to `Cc1ccc(N)cc1O`, for which the molecule was classed as inactive in [1], in [2], in [3], in [4] and in [5]. Moreover, the AC50 in [9] is 3.61 µM (active).
For `CC[C@H](C)C(=O)O[C@H]1C[C@@H](C)C=C2C=C[C@H](C)[C@H](CC[C@@H]3C[C@@H](O)CC(=O)O3)[C@H]21`, the call in [1], in experiment [2], in [6] and in experiment [4] was inactive. Also, the AC50 was 7.47 nM (active) and 5.89 nM (active) and 5.45 nM (active) in experiment [3]; 13.2 µM (active) in experiment [7]; 6.84 µM (active) in experiment [8]; 1.68 µM (active) in experiment [5].
